Measured values taken from ChEMBL document CHEMBL3988442, “University of Dundee, Small-Polar-MMV Screening Library” (2021).

The compounds below were run against T1, Tyrosyl-tRNA synthetase, putative (Trypanosoma cruzi (strain CL Brener)) (UniProt Q4DSP6) (assay: Trypanosoma cruzi tyrosyl tRNA synthetase (TcYRS) SOP). Conditions: 30 µM.
T1 sequence (whole entry): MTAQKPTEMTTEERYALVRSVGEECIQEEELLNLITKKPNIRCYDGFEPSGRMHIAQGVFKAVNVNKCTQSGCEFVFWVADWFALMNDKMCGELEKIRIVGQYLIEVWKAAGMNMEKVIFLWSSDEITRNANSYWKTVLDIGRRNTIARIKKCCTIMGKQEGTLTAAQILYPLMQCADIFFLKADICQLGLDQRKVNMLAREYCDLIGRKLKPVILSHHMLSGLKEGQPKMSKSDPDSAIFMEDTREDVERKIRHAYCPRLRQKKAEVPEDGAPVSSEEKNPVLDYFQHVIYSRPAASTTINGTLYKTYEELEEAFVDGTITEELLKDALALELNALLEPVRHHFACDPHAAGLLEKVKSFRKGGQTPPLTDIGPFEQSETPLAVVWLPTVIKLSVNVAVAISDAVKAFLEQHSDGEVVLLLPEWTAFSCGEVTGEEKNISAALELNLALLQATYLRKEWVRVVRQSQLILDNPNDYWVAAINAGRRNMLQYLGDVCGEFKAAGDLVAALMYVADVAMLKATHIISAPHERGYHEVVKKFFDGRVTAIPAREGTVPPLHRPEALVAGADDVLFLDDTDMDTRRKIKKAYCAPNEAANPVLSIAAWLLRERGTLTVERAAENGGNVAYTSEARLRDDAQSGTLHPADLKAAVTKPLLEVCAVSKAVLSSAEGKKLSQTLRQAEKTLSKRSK
Assay type: functional
Design: scale not given: direction of the effect not stated beside the values
Compound `O=C(NCCc1ccccn1)NC1CCN(c2ncccn2)CC1` has a Percent Effect of 23.5%. `CCO[C@@H]1CO[C@@]2(CCCN(C(=O)COc3ccccc3OC)C2)C1` gave a Percent Effect of 16.7%. Work on `O=C(c1ccc2c(c1)COC2)N1CCN(CC2CC2)CC1` yielded a Percent Effect of -1.27%. Compound `CN(Cc1ccc(F)cc1)CC1(O)CCCN(CC(C)(C)C)C1=O` (stereo not drawn) has a Percent Effect of -2.56%.

What follows are compounds tested against Chromo domain-containing protein 1 (Saccharomyces cerevisiae (strain ATCC 204508 / S288c) (Baker's yeast)) (UniProt P32657) (assay: ScCHD-1 Enzyme Inhibition Assay). Conditions: 30 µM.
Chromo domain-containing protein 1 (Saccharomyces cerevisiae (strain ATCC 204508 / S288c) (Baker's yeast)), sequence (P32657 whole entry, the tested form may be a part): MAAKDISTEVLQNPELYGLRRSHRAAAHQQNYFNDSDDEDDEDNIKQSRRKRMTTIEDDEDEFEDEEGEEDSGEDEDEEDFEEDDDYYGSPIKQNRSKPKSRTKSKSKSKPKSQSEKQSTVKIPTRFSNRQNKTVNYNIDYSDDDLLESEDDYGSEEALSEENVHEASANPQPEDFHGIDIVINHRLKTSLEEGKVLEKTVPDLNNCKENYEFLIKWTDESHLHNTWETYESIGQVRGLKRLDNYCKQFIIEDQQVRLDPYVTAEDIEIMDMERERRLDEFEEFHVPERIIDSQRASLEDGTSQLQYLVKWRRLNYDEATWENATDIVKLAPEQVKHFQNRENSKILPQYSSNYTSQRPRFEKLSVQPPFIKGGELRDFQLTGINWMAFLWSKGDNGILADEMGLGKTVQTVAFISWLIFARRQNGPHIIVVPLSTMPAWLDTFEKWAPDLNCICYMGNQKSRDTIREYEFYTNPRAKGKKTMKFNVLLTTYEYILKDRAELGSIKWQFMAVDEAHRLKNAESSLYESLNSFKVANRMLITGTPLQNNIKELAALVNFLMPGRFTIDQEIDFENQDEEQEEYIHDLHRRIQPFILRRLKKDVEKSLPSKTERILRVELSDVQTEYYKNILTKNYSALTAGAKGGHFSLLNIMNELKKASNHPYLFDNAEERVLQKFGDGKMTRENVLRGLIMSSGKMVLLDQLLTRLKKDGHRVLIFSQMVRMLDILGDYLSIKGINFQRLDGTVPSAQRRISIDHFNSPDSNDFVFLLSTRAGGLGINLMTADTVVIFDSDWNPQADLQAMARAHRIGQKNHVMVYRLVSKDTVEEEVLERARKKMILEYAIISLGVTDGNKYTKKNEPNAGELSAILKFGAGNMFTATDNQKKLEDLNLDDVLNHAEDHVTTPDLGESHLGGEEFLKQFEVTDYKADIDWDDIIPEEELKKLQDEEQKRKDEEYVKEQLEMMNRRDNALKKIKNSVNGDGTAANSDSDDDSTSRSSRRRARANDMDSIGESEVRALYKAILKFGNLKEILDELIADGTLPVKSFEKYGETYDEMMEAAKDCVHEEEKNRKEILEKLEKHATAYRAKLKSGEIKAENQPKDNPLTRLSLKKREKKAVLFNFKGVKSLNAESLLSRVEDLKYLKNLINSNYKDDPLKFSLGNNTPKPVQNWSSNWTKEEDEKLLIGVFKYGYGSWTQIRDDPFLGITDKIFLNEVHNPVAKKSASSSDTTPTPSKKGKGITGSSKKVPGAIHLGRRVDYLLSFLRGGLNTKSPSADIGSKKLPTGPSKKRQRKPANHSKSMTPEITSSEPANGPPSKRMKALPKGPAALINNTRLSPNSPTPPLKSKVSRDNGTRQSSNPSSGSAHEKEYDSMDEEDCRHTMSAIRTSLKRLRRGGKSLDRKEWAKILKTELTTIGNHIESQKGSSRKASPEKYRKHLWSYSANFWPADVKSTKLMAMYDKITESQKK
Assay type: functional
Design: scale not given: direction of the effect not stated beside the values
In the case of `CN(C)c1cc2c(nn1)CCN(C(=O)C1CCc3ccccc31)C2` (stereo not drawn), the Percent Effect is reported as -2.71%. With `Cc1nnc2n1CCN(C(=O)c1cn(-c3ccccc3Cl)nn1)C2` the Percent Effect was -2.71%. Work on `Cc1cccnc1NC(=O)NC(C)Cn1cccn1` (stereo not drawn) yielded a Percent Effect of -4.43%. `O=C(NCCNC(=O)N1CCC(c2ccccc2)C1)C1CC1` (stereo not drawn) showed a Percent Effect of -0.679%. Compound `COc1ccnc(N2CCN(C(=O)Cc3ccc(C#N)cc3)CC2)n1` has a Percent Effect of -7.06%. `CN(C(=O)NCCCN1CCCC1)C1CCN(c2ccccc2)C1=O` (stereo not drawn) gave a Percent Effect of -10.3%. Compound `Fc1ccc(CNCC2OCCc3cn(CC4CC4)nc32)cc1` (stereo not drawn) has a Percent Effect of 8.43%. In the case of `CC1CCCCN1CCNC(=O)c1ccn(-c2ccc(F)cc2)n1` (stereo not drawn), the Percent Effect is reported as -19.6%. In the case of `Cc1ccc(NC(=O)N2CCOC(C)C2)cc1Cl` (stereo not drawn), the Percent Effect is reported as -3.19%. In the case of `Cc1ccc(CN(Cc2ccccn2)C2CC(C)(C)NC(C)(C)C2)s1`, the Percent Effect is reported as -9.63%. `CN(C)c1ncccc1CNC(=O)N1CCCC1CN1CCCCC1` (stereo not drawn) showed a Percent Effect of -9.2%. With `Cc1nn(CCO)c(C)c1CNC1CCc2c(Cl)cccc21` (stereo not drawn) the Percent Effect was -14.3%. Work on `CCc1nc(C(=O)N2CCN(C)CC2C)nn1-c1ccccc1Cl` (stereo not drawn) yielded a Percent Effect of -9.77%. `O=C(Cc1ccsc1)N1CCCC(c2n[nH]c3nccnc23)C1` (stereo not drawn) showed a Percent Effect of -4.76%. `CN(C)CC(=O)N1CCCC2(CCC(=O)N(CCc3c[nH]cn3)C2)C1` (stereo not drawn) showed a Percent Effect of -1.67%. With `CCc1n[nH]c(C2CN(C(=O)c3csnn3)CCO2)n1` (stereo not drawn) the Percent Effect was -11.6%. `COc1cccc(CCNC(=O)CN2CCN(C)CC2C)c1` (stereo not drawn) was tested, and the Percent Effect was -5.6%. `Oc1ccc(N2CCN(Cc3cc4c(cc3Br)OCCO4)CC2)cc1` showed a Percent Effect of -3.02%. For `CC(C)OCCN(Cc1cccc(O)c1)C1CCC(O)CC1` (stereo not drawn), the Percent Effect was -0.807%. `O=C(CCN1CCCC1C1CCCCC1)N1CCc2sccc2C1` (stereo not drawn) was tested, and the Percent Effect was 10.3%. `Cc1cnn(CC2CCCN2Cc2cc(=O)n3cccc(C)c3n2)c1` (stereo not drawn) gave a Percent Effect of -5.16%. For `CCc1noc(C2CCCCN2C(=O)c2ccoc2C)n1` (stereo not drawn), the Percent Effect was -6.62%. In the case of `CCc1noc(C(C)N2CCN(Cc3nc(C)c(C)o3)CC2)n1` (stereo not drawn), the Percent Effect is reported as 2.3%. With `Cc1nn(C)c(C)c1C1CCCN1C(=O)c1cc[nH]n1` (stereo not drawn) the Percent Effect was 7.31%. In the case of `CNC(=O)C1Cn2ccnc2C2(CCN(Cc3cccc(C)n3)CC2)O1` (stereo not drawn), the Percent Effect is reported as 0.265%. With `CN(Cc1ccc(N2CCCCC2)cc1)Cc1noc(C(C)(C)C)n1` the Percent Effect was -1.32%. `O=C(Cc1ccc2c(c1)OCCO2)NC1CCCC1` was tested, and the Percent Effect was -5.69%. Work on `CC(C)NC(=O)c1ccc2c(c1)nc1n2CCN(c2ccccc2)C1` yielded a Percent Effect of -10.5%. `CCN(CC)C(=O)CCNc1cncc(-n2nc(C)cc2C)n1` gave a Percent Effect of -6.4%. Compound `CCn1nc(CC(C)C)cc1C(=O)N1CC[C@@H](O)C1` has a Percent Effect of 92.8%. Work on `O=C(c1ccsc1)N1CCc2c(CNc3ncccn3)n[nH]c2C1` yielded a Percent Effect of -6.05%. Work on `Cc1ncsc1CN1C[C@H](C(=O)N2CCCO2)[C@@H]2CCO[C@@H]2C1` yielded a Percent Effect of -1.86%. `CC(C)OCC(=O)N1CCCN(Cc2ccc(C#N)cc2)CC1` showed a Percent Effect of -8.3%. Compound `Cc1cc2n(n1)CC(CNCc1ccnc(-n3ccnc3C)c1)CN2` (stereo not drawn) has a Percent Effect of -13.8%. Work on `CCS(=O)(=O)N1CCC(c2nnc(CN3CCCC3)n2C2CC2)CC1` yielded a Percent Effect of -7.31%. In the case of `O=C(NCCc1ccccn1)NC1CCN(c2ncccn2)CC1`, the Percent Effect is reported as -4.07%. For `CCO[C@@H]1CO[C@@]2(CCCN(C(=O)COc3ccccc3OC)C2)C1`, the Percent Effect was -9.93%. `O=C(c1ccc2c(c1)COC2)N1CCN(CC2CC2)CC1` was tested, and the Percent Effect was 1.49%. `CN(Cc1ccc(F)cc1)CC1(O)CCCN(CC(C)(C)C)C1=O` (stereo not drawn) was tested, and the Percent Effect was 0.558%.
